Screening results: PubChem, National Center for Advancing Translational Sciences (NCATS)
BAZ2B inh = BAZ2B (human) inhibition; AID 504333; Potency, µM (series often up to 114 µM), for the others: at the top dose activity change, negative = inhibition, actives largely listed as inhibitors; AlphaScreen BAZ2B-H3K14Ac peptide displacement; 360,000 tested, 4.4% active; Q9UIF8; note: % is set by controls: 0 for no effect and ±100 for the full control effect; nearly all actives have a fitted effect of over 60% in size
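AlphaScreen luminescence quantifies BAZ2B engagement of H3K14Ac peptide; the protein and biotinylated peptide are both at 50 nM final, buffer PBS pH 7.4 with 0.01% Tween-20, all steps at room temperature.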
L3MBTL1 inh = blocks human L3MBTL1; Q9Y468; AlphaScreen L3MBTL1–H3K9me1 peptide binding; Potency, µM (highest dose often 57.1 µM), for inactives: top-dose activity, negative = inhibition, hits mostly inhibitors; 230,000 tested, 0.66% active; AID 485360; note: % is set by controls: 0 for no effect and ±100 for the full control effect; nearly all actives have a fitted effect of over 60% in size
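First, the protein-peptide complex forms for 30 min at room temperature (L3MBTL1 50 nM, biotinylated H3K9me1 peptide 75 nM). Next, compounds are pin-transferred and incubated 30 min. Finally, AlphaScreen beads are added and read after 30 min.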
G9a inh = inhibitors of human histone lysine methyltransferase G9a. G9a H3K9 monomethylation, AlphaScreen, 2 h. Potency, µM (doses to about 102 µM), without a hit: top-dose activity, negative = inhibition, hits mostly inhibitors. 350,000 tested, 8.8% active. AID 504332; note: % is set by controls: 0 for no effect and ±100 for the full control effect; nearly all actives have a fitted effect of over 75% in size
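Signal arises when biotinylated H3K9 peptide, once monomethylated, bridges streptavidin donor and antibody-captured acceptor beads. Enzyme at 20 nM was preincubated 15 min with test compounds; peptide 500 nM and SAM 20 uM then reacted for 2 h.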
HP1b chromo inh = HP1-beta chromodomain-methylated histone interaction inhibition. P83916. AlphaScreen HP1-beta / biotin-H3K9me3 peptide binding. Potency, µM (doses to about 114 µM), without a hit: at the top dose activity change, negative = inhibition, actives largely listed as inhibitors. 390,000 tested, 0.56% active; note: nearly all actives have a fitted effect of over 70% in size
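Compound inhibition of the preformed complex between 50 nM HP1-beta and 50 nM biotinylated H3K9me3 peptide was read by AlphaScreen. Buffer was PBS pH 7.4 with 0.01% Tween-20. Incubations ran 30 min at room temperature, with 10 ug/mL donor/acceptor beads.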
Sfp PPTase inh = blocks B. subtilis Sfp PPTase activity; Q9F4F7; Biochemical Sfp PPTase activity, qHTS; Potency, µM, without a hit: largest response in the series, negative = inhibition, most hits filed as inhibitors; 310,000 tested, 3.5% active; AID 1490;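 note: the enzyme is Sfp with the accession as filed and its product quenches rhodamine fluorescence; 0% = enzyme reaction without inhibitor and -100% = no enzyme wells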
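Fluorescence-quenching assay: 15 nM Sfp-PPTase preincubated 15 min at room temperature with compound, then 5 uM rhodamine-CoA and 12.5 uM BHQ-2-labelled YbbR peptide added. Fluorescence (ex 525/em 598 nm) read at start and after 30 min; difference gives rate.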
JMJD2A Tudor = JMJD2A Tudor domain (human) inhibition. O75164. AlphaScreen JMJD2A-Tudor / H3K4me3 peptide binding. Potency, µM (highest dose often 114 µM), inactives show at the top dose activity change, negative = inhibition, most hits filed as inhibitors. 390,000 tested, 4.4% active. AID 504339; note: % is set by controls: 0 for no effect and ±100 for the full control effect; nearly all actives have a fitted effect of over 50% in size
* marks the source's active call; other numbers are inactive results; ? = inconclusive; nt = no result given; ! = not active in a repeat; [ ] = remark or other dose. Shown are actives, neighbours in structure and some others; about 12% of the full set was active somewhere. Calls come from the whole dose curve; as a rule, active = well fitted curve in the direction sought with a large enough effect; inconclusive = small, poorly fitted or top-dose-only effect, or another doubt; inactive = no such curve, though single readings can be large; an effect the other way counts as inactive or inconclusive. Potency is the fitted concentration of half-maximal effect.

SMILES	BAZ2B inh	L3MBTL1 inh	G9a inh	HP1b chromo inh	Sfp PPTase inh	JMJD2A Tudor
O=S(=O)(c1ccc(Br)cc1)N1CCN(Cc2ccco2)CC1	5.1%	nt	nt	-13.8%	5.4%	-28.7%
CC1(C)SC(=S)N(NC(=O)Nc2ccccc2)C1N(O)C(=O)Nc1cccc2ccccc12 (stereo unspecified)	?	-11.2%	11.2µM*	25.9%	2.4%	?
Cc1cccc2c(N)c3c(nc12)CCCC3 (tested in a mixture with another compound)	-19.0%	-1.3%	nt	46.3%	10.7%	-17.1%
COc1ccc(/C=C2\CCC(C3CCCC3)C2=O)c(OC)c1 (stereo unspecified)	12.3%	nt	10.1%	42.8%	-9.7%	5.7%
Cc1ccc(OCc2ccc(C(=O)O)o2)c([N+](=O)[O-])c1	-4.4%	-6.8%	50.1µM*	20.2%	-11.8%	-11.3%
COCCN1Cc2cc3cc(C)ccc3nc2SC1=Nc1cccc(OC)c1	-9.5%	nt	-23.3%	58.5%	-19.0%	-4.8%
Cc1cc(CN2CCN(CC(=O)Nc3cc(Cl)ccc3-n3cncn3)CC2)no1	-3.9%	-11.2%	?	21.7%	nt	-9.0%
COc1cccc(=O)c2c(C)n(C)c(C)c12	?	?	15.8µM*	-30.2%	?	?
CCN1CCN(Cc2nc3cc(NC(=O)c4cccc([N+](=O)[O-])c4)ccc3n2CC)CC1	-14.9%	nt	-34.1%[59 µM]	22.3%	nt	-11.9%
O=C(O)c1cccc(NC2=C(N3CCOCC3)C(=O)c3ccccc3C2=O)c1	?	-13.6%	2.82µM*	-4.4%	-8.1%	-23.1%
COC(=O)N1CCC2(CCCN(c3ncccn3)C2)CC1	nt	nt	-0.4%[12.7 µM]	nt	7.9%	nt
Oc1ccc(NC(=S)Nc2ccccc2)cc1	-17.0%	3.0%	50.1µM*	18.8%	?	-9.9%
NS(=O)(=O)c1ccc(CCNC(=O)COC(=O)/C=C/c2ccc(Cl)cc2)cc1	-15.3%	nt	0.3%	22.0%	-8.3%	-17.4%
c1ccc2c(c1)OCC(c1nnc3n1-c1ccccc1SC3)O2 (stereo unspecified)	0.1%	1.3%	2.4%	33.4%	7.0%	-17.5%
Cc1nnc(C)n1/N=C/c1ccc(-c2ccccc2)cc1	26.9%	47.3%	?	25.7%	?	-13.3%
CC(C)[C@@H](CC(=O)N[C@@H]1CCNC[C@H]1C(=O)N[C@H](CC(=O)N[C@@H](CCC(=O)O)CC(=O)O)Cc1ccccc1)NC(=O)C[C@H](Cc1c[nH]c2ccccc12)NC(=O)[C@@H]1CNCC[C@H]1N	nt	nt	nt	nt	-22.3%	nt
C#CCOCCOCCOCCNc1nc(N2CCN(C(=O)C(Cc3cc4ccccc4[nH]3)n3cc(C(N)Cc4ccc(O)cc4)nn3)CC2)nc(N2CCN(C(=O)C(CCC(=O)O)n3cc(C(N)C(C)CC)nn3)CC2)n1 (stereo unspecified)	31.6µM*	25.1µM*	-29.3%[2.33 µM]	-6.5%	nt	44.7µM*
COc1c(Br)cc(Br)cc1/C=N/n1c(C)nnc1C	-4.3%	nt	-34.1%[12.7 µM]	?	9.3%	39.8µM*
NC(Cc1ccc2nonc2c1)C(=O)O (stereo unspecified)	79.4µM*	3.8%	12.6µM*	-6.3%	?	8.91µM*
CCOc1ccc(C(=S)N2CCOCC2)cc1OCC	7.8%	nt	31.6µM*	-24.0%	-19.7%	-10.9%
Oc1cc2cc(CCN3CCN(c4nsc5ccccc45)CC3)c(Cl)cc2[nH]1	nt	nt	?	nt	-8.2%	nt
Cc1cccc(OCCn2c(S(=O)(=O)O)nc3ccccc32)c1	-6.4%	-2.4%	nt	7.4%	-13.0%	-17.8%
C(=N\N=C\c1ccccn1)/c1ccccn1	50.1µM*	nt	2.0%	58.6%	-7.4%	?
C/C(CC(=O)NCc1ccc(F)cc1)=N\NC(N)=S	?	13.9%	?	?	56.2µM*	?
CCCCNC(=O)CNC(=S)N(Cc1cc(OC)c(OC)c(OC)c1)C1CCCC1	-18.2%	4.3%	10.0%	28.0%	5.9%	-20.3%
SMILES	BAZ2B inh	L3MBTL1 inh	G9a inh	HP1b chromo inh	Sfp PPTase inh	JMJD2A Tudor
COc1cc(OC)cc(C(=O)NC2CCCN(Cc3ccc(Cl)cc3)C2)c1 (stereo unspecified)	4.0%	0.2%	nt	8.6%	?	-25.5%
C=C(C)Cn1c(N2CCN(c3ccc(OC)cc3)CC2)nc2c1c(=O)n(C)c(=O)n2C	?	nt	16.7%[59 µM]	-8.9%	-11.3%	?
CC(Oc1ccccc1)C(=O)Nc1c(C(=O)Nc2cccc(F)c2)oc2ccccc12 (stereo unspecified)	-3.7%	nt	12.8%[59 µM]	41.9%	nt	-8.3%
COc1cc2c(cc1OC)C(c1cccs1)N(C(=O)c1cccc(S(=O)(=O)N(C)C)c1)CC2 (stereo unspecified)	-29.3%	-3.9%	50.1µM*	3.5%	-1.1%	?
CCSc1nc2sc3c(c2c2[n+]1CC(CBr)O2)CCCC3 (stereo unspecified)	56.2µM*	-12.9%	25.1µM*	-24.2%	50.1µM*	56.2µM*
CC(=O)Nc1ccc(S(=O)(=O)Nc2cc(Cl)ccc2N2CCOCC2)cc1	nt	1.4%	nt	7.5%	nt	-24.7%
Cc1ccc(NC(=O)CN2C(=O)N/C(=C/c3ccccc3OCc3cccc(C(=O)O)c3)C2=O)cc1	17.8µM*	nt	44.7µM*	?	89.1µM*	28.2µM*
CC1CCC2(CC1)NC(=O)N(CC(=O)Nc1nc(-c3ccc(F)cc3)cs1)C2=O (stereo unspecified)	-3.2%	nt	50.1µM*	11.7%	8.0%	5.2%
Cc1ccc(OCCCOc2cccc3cccnc23)cc1C	5.2%	-3.4%	8.7%[12.7 µM]	56.6%	89.1µM*	58.4%
O=C(Cn1c(=O)n(-c2ccc(Cl)cc2)c(=O)c2sc3ccccc3c21)NC1CCCC1	-24.3%	nt	0.4%[59 µM]	36.2%	nt	-5.0%
O=C1CC(c2ccco2)CC(O)=C1C=Nc1ccccc1-c1ccccc1 (stereo unspecified)	-11.3%	nt	9.8%[59 µM]	34.8%	-3.4%	-15.1%
O=C(CSCc1ccccc1Br)NNC(=S)NCc1ccco1	-31.2%	nt	39.8µM*	-2.2%	20.5%	?
O=C(CSc1cccc[n+]1[O-])Nc1cc([N+](=O)[O-])ccc1Cl	14.8%	11.3%	-10.0%	22.2%	-6.4%	-16.5%
Cc1ccc(NC(=O)CN2C(=O)S/C(=C/c3ccc(-c4cc(C(=O)O)ccc4C)o3)C2=O)cc1C	11.2µM*	nt	3.55µM*	-67.8%	56.2µM*	11.2µM*
COc1cccc(NC(=S)Nc2ccc(O)cc2)c1	?	nt	8.91µM*	-19.6%	20µM*	-20.3%
COc1ccc2c(c1)O[C@@H](c1cccc(C(F)(F)F)c1)[C@H](OC(=O)NCc1ccc3c(c1)OCO3)C2=O	nt	nt	nt	nt	0.7%	nt
CC(C)(C)NC(=O)CSc1nc2ccccc2n1-c1ccccc1	8.0%	nt	?	10.5%	50.1µM*	-26.2%
O=C(OCc1ccccc1)N1CCC2CC1c1cc(N3CCCCC3)ccc12 (stereo unspecified)	nt	nt	nt	?	nt	28.2µM*
S=C(NCc1ccco1)Nc1ccccn1	?	-3.2%[11.4 µM]	?	33.7%	-7.6%	-27.7%
CCCCCCCCCCCC1=C(O)C(=O)C=C(O)C1=O	nt	nt	nt	?	-9.2%	28.2µM*
O=[N+]([O-])c1cccc(-c2ccc(/C=N/n3c(-c4ccccc4)n[nH]c3=S)o2)c1	-4.6%	-5.3%	?	0.8%	-18.0%	-9.5%
c1ccc(Nc2nc(-c3cccnc3)cs2)nc1	-3.1%	-4.4%	-27.3%[0.0925 µM]	13.2%	9.7%	-13.7%
